In PubChem BioAssay (NCI):
This is part of a sample that, as a whole, favours compounds with a hit. Of some 79,000 tested, about 15% had one in any assay. Calls of active or inactive are those of the source. No stated cut-off is given here; in the data, active means growth inhibition above about 70%; inactive means the rest.

Legend:
[1] = NCI Yeast Anticancer Drug Screen. Data for the rad50 strain (AID 155);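 further: 0% = growth of vehicle-only cultures of the same strain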; settings: S. cerevisiae rad50 strain growth inhibition, active compounds read high
Procedure, shortened: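 Inhibition values express reduced yeast growth in compound-treated cultures relative to vehicle-treated controls.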

[2] = NCI Yeast Anticancer Drug Screen. Data for the mec2-1 strain (AID 157); settings: S. cerevisiae mec2-1 strain, active compounds read high
Procedure, shortened: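 Using mec2-1 yeast: add compound, measure growth, express inhibition versus vehicle-treated cultures.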

[3] = NCI Yeast Anticancer Drug Screen. Data for the sgs1 mgt1 strain (AID 161);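 further: 0% = growth of cultures given vehicle only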; settings: S. cerevisiae sgs1 mgt1 strain, active compounds read high
Procedure, shortened: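 Percent growth inhibition was derived by comparing compound-exposed mutant yeast with vehicle-exposed cultures. The strain carries alterations in DNA damage repair.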

[4] = NCI Yeast Anticancer Drug Screen. Data for the cln2 rad14 strain (AID 165);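 further: 0% = growth equal to vehicle treated cultures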; settings: S. cerevisiae cln2 rad14 strain, active compounds read high
Procedure, shortened: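 Yeast strain cln2 rad14, bearing defects in cell cycle control and DNA repair, serves as the test system; values reflect growth inhibition compared with vehicle.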

[5] = NCI Yeast Anticancer Drug Screen. Data for the bub3 strain (AID 167); settings: S. cerevisiae bub3 mutant strain, active compounds read high
Procedure, shortened: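 Steps: expose the mutant yeast strain to compound; grow alongside vehicle-treated cultures; measure growth; express inhibition against the vehicle cultures.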

[6] = NCI Yeast Anticancer Drug Screen. Data for the mlh1 rad18 strain (AID 175); settings: S. cerevisiae mlh1 rad18 strain growth inhibition, active compounds read high
Procedure, shortened: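 Steps: expose repair-defective yeast to compound; measure growth; express inhibition against vehicle-treated controls.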

[7] = at 5.0 µM (retest, dose inferred, filed as 0.5)
[8] = at 50.0 µM (retest, dose inferred, filed as 5.0)

Measured: growth inhibition

OC1C2CCC1C1C3C=CC(C3)C21 (configuration not stated)
active: [1]; [8] 91% | [1]; at 50.0 µM 84.8% | [2]; [8] 93% | [3]; [8] 88% | [4]; at 50.0 µM 70.2% | [5]; [8] 85% | [6]; [8] 94% | [6]; at 50.0 µM 83%
inactive: [1]; [7] 1% | [2]; [7] 5% | [2]; at 50.0 µM 62.2% | [3]; [7] 11% | [3]; at 50.0 µM 42.4% | [4]; [7] -3% | [4]; [8] 38% | [5]; [7] 11% | [5]; at 50.0 µM 52.1% | [6]; [7] -1%

O=C(O)c1ccccc1-c1c2cc([N+](=O)[O-])c(=O)c(Br)c-2oc2c(Br)c(O)c([N+](=O)[O-])cc12
inactive: [1]; [7] 27% | [2]; [7] 29% | [3]; [7] 25% | [3]; [8] 66% | [3]; at 50.0 µM 62% | [4]; [7] 34% | [4]; [8] 66% | [5]; [7] 32% | [5]; at 50.0 µM 66.5% | [6]; [7] 42%
active: [1]; [8] 91% | [1]; at 50.0 µM 77.5% | [2]; [8] 93% | [2]; at 50.0 µM 82.1% | [4]; at 50.0 µM 88.5% | [5]; [8] 75% | [6]; [8] 96% | [6]; at 50.0 µM 72.1%

C1CCN(c2nc(N3CCOCC3)c3[nH]c(N4CCCCC4)nc3n2)CC1
inactive: [1]; [7] 1% | [1]; at 50.0 µM 35% | [2]; [7] 5% | [2]; at 50.0 µM 35.4% | [3]; [7] 2% | [3]; at 50.0 µM 46.4% | [4]; [7] 8% | [4]; [8] 49% | [4]; at 50.0 µM 60.1% | [5]; [7] 0% | [5]; at 50.0 µM 49.6% | [6]; [7] -2% | [6]; [8] 68% | [6]; at 50.0 µM 36.5%
active: [1]; [8] 84% | [2]; [8] 90% | [3]; [8] 86% | [5]; [8] 71%

Cc1cc(C)c(N2C(=O)C=CC2=O)c(C)c1
active: [1]; [7] 98% | [1]; [8] 98% | [1]; at 50.0 µM 99.7% | [2]; [7] 99% | [2]; [8] 99% | [2]; at 50.0 µM 99.7% | [3]; [7] 99% | [3]; [8] 98% | [3]; at 50.0 µM 99.3% | [4]; [7] 99% | [4]; [8] 98% | [4]; at 50.0 µM 99.2% | [5]; [7] 99% | [5]; [8] 98% | [5]; at 50.0 µM 99.5% | [6]; [7] 98% | [6]; [8] 98% | [6]; at 50.0 µM 99.3%

CC1=C(C)C(=O)C(CNCc2ccccc2)=[C-]C1=O.[Co].[c-]1[c-][c-][cH-][c-]1
inactive: [1]; [7] 6% | [1]; [8] -13% | [1]; at 50.0 µM 45.8% | [2]; [7] -3% | [2]; [8] 26% | [2]; at 50.0 µM 35.6% | [3]; [7] 5% | [3]; [8] 19% | [3]; at 50.0 µM 44.8% | [4]; [7] 7% | [4]; [8] 10% | [4]; at 50.0 µM 51.1% | [5]; [7] 11% | [5]; [8] 15% | [5]; at 50.0 µM 19.1% | [6]; [7] 6% | [6]; [8] 3% | [6]; at 50.0 µM 32.3%

O=C([O-])c1ccccc1[I+]c1ccc(C2CCCCC2)cc1
active: [1]; at 50.0 µM 85.2% | [2]; at 50.0 µM 79.6% | [3]; at 50.0 µM 89.8% | [4]; at 50.0 µM 73.2% | [5]; at 50.0 µM 71.8% | [6]; [8] 85% | [6]; at 50.0 µM 89.9%
inactive: [1]; [7] 3% | [1]; [8] 45% | [2]; [7] 2% | [2]; [8] 67% | [3]; [7] 22% | [3]; [8] 50% | [4]; [7] 3% | [4]; [8] 47% | [5]; [7] 0% | [5]; [8] 45% | [6]; [7] 32%

Cc1ccc2c(c1)C1(SC(C)C(=O)N1c1ccc(F)cc1)C(=O)N2 (configuration not stated)
active: [1]; [8] 98% | [1]; at 50.0 µM 99% | [2]; [8] 99% | [2]; at 50.0 µM 98.8% | [3]; [8] 98% | [3]; at 50.0 µM 98.8% | [4]; [8] 98% | [4]; at 50.0 µM 97.8% | [5]; [8] 99% | [5]; at 50.0 µM 98.6% | [6]; [8] 99% | [6]; at 50.0 µM 99%
inactive: [1]; [7] 11% | [2]; [7] 15% | [3]; [7] 14% | [4]; [7] 11% | [5]; [7] 10% | [6]; [7] 11%

NC(=S)c1cccc(OCCCOc2ccccc2)c1
active: [1]; at 50.0 µM 99.2% | [2]; at 50.0 µM 99.6% | [3]; at 50.0 µM 98.7% | [4]; at 50.0 µM 98.2% | [5]; at 50.0 µM 99.5% | [6]; at 50.0 µM 99.3%
inactive: [1]; [7] 2% | [1]; [8] 4% | [2]; [7] 0% | [2]; [8] 14% | [3]; [7] 11% | [3]; [8] 17% | [4]; [7] -8% | [4]; [8] 1% | [5]; [7] 6% | [5]; [8] 13% | [6]; [7] 4% | [6]; [8] 30%

S=C(N/N=C/c1ccco1)NC12CC3CC(CC(C3)C1)C2
inactive: [1]; [7] 29% | [1]; at 50.0 µM 2.95% | [2]; [7] 24% | [2]; at 50.0 µM 8.05% | [3]; at 50.0 µM 10.9% | [4]; [7] 51% | [4]; at 50.0 µM -0.25% | [5]; at 50.0 µM 13.4% | [6]; [7] 47% | [6]; at 50.0 µM 26.2%
active: [1]; [8] 94% | [2]; [8] 95% | [3]; [7] 76% | [3]; [8] 96% | [4]; [8] 91% | [5]; [7] 71% | [5]; [8] 93% | [6]; [8] 94%
